Laboratory results taken from PubChem BioAssay.
Activity calls are given as the source filed them. No rule for the calls is given here.

Experiments:
[1] = circadian clock period modulators, cell-based, LOPAC library, luminescence reporter (AID 2774); conditions: circadian reporter cells, at 7 µM, actives lie on both sides;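 also: values are relative to mean of DMSO wells on each plate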
[2] = hESC survival regulators, cell-based (AID 493140); conditions: human embryonic stem cell survival screen; hits give high values;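 also: cells exposed to compounds for four days before counting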

## CCOC(=O)C1=C[C@]2(CC)CCCN3CCc4c(n1c1ccccc41)[C@@H]32
[1]
  period change: 0 h (inactive)
[2]
  survival: 5.33 (inactive)

## C[C@@H]1C[C@H]2[C@@H]3C[C@H](F)C4=CC(=O)C=C[C@]4(C)[C@@]3(F)[C@@H](O)C[C@]2(C)[C@@]1(O)C(=O)CO
[2]
  survival: 2.17 (inactive)

## CCOC(=O)OC(C)OC(=O)[C@@H]1N2C(=O)[C@@H](NC(=O)[C@H](N)c3ccccc3)[C@H]2SC1(C)C (some centres undefined)
[2]
  survival: 16.9 (inactive)

## CNC1(C)C2CCC(C2)C1(C)C (centres undefined)
[1]
  period change: 0.19 h (inactive)
[2]
  survival: 42 (inactive)

## CCCc1c(OCCCCc2nn[nH]n2)ccc(C(C)=O)c1O
[2]
  survival: 110 (inactive)

## O=C(CCCCC(=O)Nc1c(I)cc(I)c(C(=O)O)c1I)Nc1c(I)cc(I)c(C(=O)O)c1I
[2]
  survival: 5.33 (inactive)

## C[C@]12C=CC(=O)C=C1CC[C@H]1[C@@H]3C[C@@H](O)[C@](O)(C(=O)CO)[C@@]3(C)C[C@H](O)[C@@]12F
[1]
  period change: -0.51 h (inactive)
[2]
  survival: 13.9 (inactive)

## COc1cc(C)nc(-n2nc(C)cc2OC)n1
[2]
  survival: 33.2 (inactive)

## COCCCC/C(=N\OCCN)c1ccc(C(F)(F)F)cc1
[1]
  period change: -0.015 h (inactive)
[2]
  survival: 6.67 (inactive)

## COc1cc(OC)c(C(=O)CCCN2CCCC2)c(OC)c1
[2]
  survival: 9.58 (inactive)

## CCOc1cc(CC(=O)N[C@@H](CC(C)C)c2ccccc2N2CCCCC2)ccc1C(=O)O
[2]
  survival: 7.75 (inactive)

## CC[N+](C)(C)Cc1ccccc1Br
[1]
  period change: 0.095 h (inactive)
[2]
  survival: 6.92 (inactive)

## C[C@]12C[C@H](O)[C@H]3[C@@H](CCC4=CC(=O)CC[C@@]43C)[C@@H]1CC[C@@H]2C(=O)CO
[1]
  period change: -0.34 h (inactive)
[2]
  survival: 6.08 (inactive)

## COc1cc2nc(N3CCN(C(=O)C4COc5ccccc5O4)CC3)nc(N)c2cc1OC (centres undefined)
[1]
  period change: 0.11 h (inactive)
[2]
  survival: 4.33 (inactive)

## CCOC(=O)C1=C(C)NC(C)=C(C(=O)OC)C1c1cccc(Cl)c1Cl (centres undefined)
[1]
  period change: -0.06 h (inactive)
[2]
  survival: 15.7 (inactive)

## O=C(O)/C=C/c1ccc(Cn2ccnc2)cc1
[2]
  survival: 12.1 (inactive)

## Nc1ccn([C@H]2CC[C@@H](CO)O2)c(=O)n1
[1]
  period change: -0.095 h (inactive)
[2]
  survival: 9 (inactive)

## COC(=O)[C@@H]1[C@H]2C[C@H]3c4[nH]c5ccccc5c4CCN3C[C@@H]2CC[C@@H]1O
[1]
  period change: 0.095 h (inactive)
[2]
  survival: 8.25 (inactive)

## COc1ccc2nc(S(=O)Cc3ncc(C)c(OC)c3C)[nH]c2c1 (centres undefined)
[2]
  survival: 10.2 (inactive)

## Cc1nc2n(c(=O)c1CCN1CCC(c3noc4cc(F)ccc34)CC1)CCCC2
[1]
  period change: 0.015 h (inactive)
[2]
  survival: 5 (inactive)

## CCCCN(CCCC)CCC(O)c1cc2c(Cl)cc(Cl)cc2c2cc(C(F)(F)F)ccc12 (centres undefined)
[2]
  survival: 1.5 (inactive)

## CC(C)(C(=O)c1cccnc1)c1cccnc1
[2]
  survival: 5 (inactive)

## c1cnc(N2CCN(Cc3ccc4c(c3)OCO4)CC2)nc1
[1]
  period change: -0.05 h (inactive)
[2]
  survival: 3.67 (inactive)

## Cc1ccc(S(=O)(=O)NC(=O)NN2CC3CCCC3C2)cc1 (centres undefined)
[2]
  survival: 5.67 (inactive)

## CC(=O)OCC(=O)[C@@]1(O)[C@H](C)C[C@H]2[C@@H]3CCC4=CC(=O)C=C[C@]4(C)[C@@]3(F)[C@@H](O)C[C@@]21C
[2]
  survival: 16.5 (inactive)

## CNNCc1ccc(C(=O)NC(C)C)cc1
[2]
  survival: 6.5 (inactive)

## Cc1ncc([N+](=O)[O-])n1CC(O)CCl (centres undefined)
[2]
  survival: 23.5 (inactive)

## COc1cc(N)c(Cl)cc1C(=O)NC1CCN(Cc2ccccc2)CC1
[2]
  survival: 5.67 (inactive)

## Cc1c(Cl)cccc1Nc1ccccc1C(=O)O
[2]
  survival: 17.2 (inactive)

## O=C(CCNNC(=O)c1ccncc1)NCc1ccccc1
[1]
  period change: -0.045 h (inactive)
[2]
  survival: 17.5 (inactive)

## CCN1CCN(C(=O)N[C@@H](C(=O)N[C@@H]2C(=O)N3C(C(=O)O)=C(CSc4nnnn4C)CS[C@H]23)c2ccc(O)cc2)C(=O)C1=O
[2]
  survival: 9.17 (inactive)
